Vaccinia mCherry = qHTS for Stage-Specific Inhibitors of Vaccinia Orthopoxvirus: mCherry Reporter Primary qHTS | Vaccinia virus mCherry reporter infection, fluorescence | Potency, µM (highest dose often 36.5 µM), for the others: top-dose activity change, negative = inhibition, hits mostly inhibitors | actives 0.63% (n = 310,000); calls by dose curve; tested in A549 cells; also: potency is read from the fitted curve at half-maximal effect; nearly all actives have a fitted effect of over 35% in size
Vaccinia Venus = qHTS for Stage-Specific Inhibitors of Vaccinia Orthopoxvirus: Venus Reporter Primary qHTS | actives 0.46% (n = 330,000) | Potency, µM (highest dose often 36.5 µM), inactives show at the top dose activity change, negative = inhibition, most hits filed as inhibitors | Vaccinia virus Venus reporter expression, fluorescence | AID 720580, 2013; calls by dose curve; tested in A549 cells; also: potency is read from the fitted curve at half-maximal effect; nearly all actives have a fitted effect of over 30% in size
HCMV inh = qHTS Assay for inhibitors of the human cytomegalovirus (HCMV); HFF cells, HCMV-luciferase reporter, 72 h; active compounds read low; activity change, negative = inhibition, % at 57.5 µM; actives 4.5% (n = 410,000); AID 1259415, 2018; in the data active = activity change below about -60%; inconclusive = no clear call, values can overlap the other calls; inactive = above about -39%
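Cell-based, HFFs, 1000 cells/well, 16 h 37C; cpds in DMSO + HCMV-luc, MOI 1 PFU/cell; 72 h 37C; OneGlo luminescence after 5 min RT; norm. to buffer vs Salinomycin 10uM.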
Tb PYK inh = qHTS of Trypanosoma Brucei Inhibitors. TbPYK enzyme, Kinase-Glo Plus ATP luminescence, 45 min. Potency, µM (highest dose often 76.8 µM), without a hit: top-dose activity, negative = inhibition, actives largely listed as inhibitors. actives 0.12% (n = 410,000). AID 624173, 2012; also: potency is read from the fitted curve at half-maximal effect; nearly all actives have a fitted effect of over 50% in size
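In this concentration-response screen, enzyme-free wells defined baseline while DMSO plates tracked drift. Each reaction combined TbPYK, substrate, compound and 130 uM ADP for 45 min at room temperature. Kinase-Glo Plus luminescence gave the signal.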
LmPK inhibitor = qHTS Assay for Inhibitors of Leishmania Mexicana Pyruvate Kinase (LmPK) | Potency, µM (top dose mostly 57.5 µM), without a hit: top-dose activity change, negative = inhibition, most hits filed as inhibitors | actives 0.37% (n = 290,000) | Q27686 | purified LmPK, Kinase-Glo ATP luminescence, 1 h | AID 1721, 2009; also: potency is read from the fitted curve at half-maximal effect
Target sequence (Q27686 whole entry, looked up): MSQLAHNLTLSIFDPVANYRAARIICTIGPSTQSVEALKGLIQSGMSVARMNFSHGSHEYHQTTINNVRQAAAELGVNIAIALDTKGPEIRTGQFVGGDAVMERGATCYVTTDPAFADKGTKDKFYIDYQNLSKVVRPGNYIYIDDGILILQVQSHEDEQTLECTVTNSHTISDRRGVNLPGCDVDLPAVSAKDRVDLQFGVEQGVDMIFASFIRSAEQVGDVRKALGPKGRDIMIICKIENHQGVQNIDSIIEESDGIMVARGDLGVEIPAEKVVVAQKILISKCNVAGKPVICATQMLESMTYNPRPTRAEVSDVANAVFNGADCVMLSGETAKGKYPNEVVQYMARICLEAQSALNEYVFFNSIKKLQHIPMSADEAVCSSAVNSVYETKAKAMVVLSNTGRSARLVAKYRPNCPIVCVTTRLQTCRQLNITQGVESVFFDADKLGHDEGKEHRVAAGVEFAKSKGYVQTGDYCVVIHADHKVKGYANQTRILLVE
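Purified LmPK (0.1 nM) with 0.5 mM PEP and 0.1 mM ADP in imidazole buffer pH 7.2 with MgCl2/KCl, 1 h at room temperature. ATP formed was read by luciferase luminescence and normalized to no-enzyme and uninhibited controls.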
Active calls of the source: *; i = inactive; ? = inconclusive; . = not tested or not shown; [ ] = dose if it differs, or a comment. Hits are enriched below; roughly 5% of the tested compounds scored in any of these assays. Unless noted, calls follow the shape of the dose curve; as a rule, active = well fitted curve in the direction sought with a large enough effect; inconclusive = small, poorly fitted or top-dose-only effect, or another doubt; inactive = no such curve, though single readings can be large; an effect the other way counts as inactive or inconclusive. % is scaled to controls: 0 for no effect and ±100 for the full control effect.

SMILES	Vaccinia mCherry	Vaccinia Venus	HCMV inh	Tb PYK inh	LmPK inhibitor
O=C(NNC(=O)c1ccc(Br)s1)c1cccc(S(=O)(=O)N2CCCC2)c1	.	.	-6	0%	.
CC(C)CNC(=O)Nc1ccc(F)c(Cl)c1	4%	-5%	88	0%	-1%
Cc1cc(OC(F)F)ccc1NC(=O)Nc1ccc([N+](=O)[O-])cc1	?	?	-79*	3%	-1%
COc1ccc2[nH]c(C)c(CCNC(=S)Nc3ccc(C)cc3)c2c1	.	.	-68*	6%	-2%[11.5 µM]
CCCCS/C(=C(/C#N)C(N)=O)c1cc2c([nH]1)CCCC2	.	.	-63*	5%	12%
CC1=C(C(=O)OCc2ccc3c(c2)OCO3)C(c2ccccc2)NC(=O)N1 (stereo unspecified)	-29%	?	-92*	1%	9%
CNC(=S)NN=C(C)c1ccc(OC)cc1O	5µM*	?	2	-6%	.
COc1cc(C(=O)N/N=C(\C)c2ccccn2)cc(OC)c1OC	?	?	-88*	-2%	-9%
CCC1=NN(C(=O)C(=O)Nc2ccccc2OC)C(O)(C(F)(F)F)C1 (stereo unspecified)	i	-15%	-13	-1%	-2%
Fc1ccccc1Sc1ccccc1CNC1=NCCN1	-25%	-25%	-61*	-13%	-3%
COc1cc(NS(=O)(=O)c2ccc(NC(=S)NC(=O)c3sc4cc(F)ccc4c3Cl)cc2)nc(OC)n1	-3%	-17%	-23	1%	4%
O=C(NCCOc1ccc(Cl)cc1)c1cccc(S(=O)(=O)N2CCCC2)c1	.	.	-68*	1%	.
O=C(O)c1c(-c2ccccc2)oc2ccc(OCc3c(F)cccc3Cl)cc12	-11%	-10%	-12	3%	.
COc1ccc(NC(=O)Nc2ccccc2SC)cc1	i	-13%	9	-19%	10µM*
O=C(Nc1ccc(Oc2ccc3c(c2)C(=O)N(c2ccc(O)cc2)C3=O)cc1)c1cccs1	-11%	-12%	-78*	-8%	7%
O=C(Cc1c(F)cccc1Cl)Nc1ccccn1	-15%	-5%	96	0%	-4%
O=C(COn1nnc2ccc(S(=O)(=O)N3CCOCC3)cc21)NCCc1ccccc1	-12%	-11%	-16	2%	.
CC(C)(C)c1ccc(C(=O)NCCCN2CCN(CCCNC(=O)c3ccc(C(C)(C)C)cc3)CC2)cc1	?	11µM*	?	-1%	4%
Cc1nn2c(CN(C(=O)CN3CCOCC3)c3ccccc3)nnc2c2ccccc12	-16%	-7%	-19	4%	0%
c1ccc(N2CCN(c3nc4cc5c(cc4s3)OCCO5)CC2)cc1	.	.	-17	4%	0%
Nc1ncnc2c1ncn2C1C=C(CO)C(O)C1O (stereo unspecified)	1.1µM*	?	.	-3%	.
CC(C)(C)C(=O)Nc1ccc(C(=O)N/N=C/c2ccccc2OC(=O)c2ccc(Cl)cc2)cc1	7.9µM*	?	-23	18%	-4%
O=C1CC(c2cccnc2)=NN1c1ccc(Cl)cc1Cl	i	1%	-100*	5%	-8%
CCOC(=O)c1c(NS(=O)(=O)Cc2ccccc2)sc2c1CCCC2	.	.	1	-2%	12%
Cc1ccccc1N(CC(=O)N1CCCC1)S(=O)(=O)c1ccc(Cl)cc1	-4%	-10%	-21	1%	.
SMILES	Vaccinia mCherry	Vaccinia Venus	HCMV inh	Tb PYK inh	LmPK inhibitor
CCc1ccc(NC(=O)CSc2nc3c([nH]c4ccccc43)c(=O)n2C)cc1	-15%	-22%	55	22%	.
Cc1ccc2c(=O)n3c(nc2c1)C(CC(C)C)NC(=O)c1cccnc1-3 (stereo unspecified)	-13%	-7%	-14	-4%	.
O=C(c1ccccc1)N(CCN1CCOCC1)C1(C(=O)Nc2ccccc2)CCCCC1	.	-5%	-11	2%	0%
O=C(Nc1nc(-c2ccccn2)cs1)C1COc2ccccc2O1 (stereo unspecified)	?	?	-83*	-2%	3%
O=C(Nc1ccccc1N1CCOCC1)C1CCN(S(=O)(=O)c2ccc(Cl)cc2)CC1	.	.	17	34%	6%
O=S(=O)(Nc1ccc2c3c(cccc13)CC2)c1ccc(F)cc1	.	-17%	-61*	-2%	-1%
COc1cc2c(cc1OC)-c1n[nH]c(=S)n1C(C)(C)C2	0%	6%	-5	?	18µM*
C=CCn1c(O)c(N=NC(=S)Nc2ccccc2F)c2cc(S(=O)(=O)N3CCOCC3)ccc21	-27%	-20%	-70*	1%	10%
Nc1cc(C(=O)O)c(N)c2c1C(=O)c1ccccc1C2=O	?	-16%	.	?	25µM*
O=C(O)CCn1cc(C=C2C(=O)NC(=S)NC2=O)c(-c2ccccc2)n1	-11%	1%	-1	?	-2%
O=C(Nc1ccc(-c2nc3ccccc3s2)cc1)c1cc(-n2cnnc2)ccc1Cl	?	7.9µM*	-82*	5%	5%
COc1cc2[nH]c3c(N4CCN(c5ccccn5)CC4)ncnc3c2cc1OC	?	?	.	-2%	3%
Cc1cccc(C)c1NC(=O)CSC(=O)c1sc2ccccc2c1Cl	i	2%	25	-17%	-3%
COc1ccc(-n2nc(C(=O)Nc3ccc4c(c3)OCO4)c3c4ccccc4n(C)c3c2=O)cc1	-12%	1%	84	-4%	5%
Cc1cc2c(cc3c(SCc4cccc(F)c4)nnc(C)n32)o1	-19%	-18%	-36	1%	.
Fc1ccccc1Cn1cc(C(=S)N2CCOCC2)c2ccccc21	.	.	-24	-6%	7%
COc1ccc(S(=O)(=O)NCc2cccnc2)cc1NC(=O)c1ccccc1	-8%	-9%	-31	1%	-6%
Cc1ccc(NC(=O)CN(C)CC(=O)Nc2cccc(F)c2)cc1S(=O)(=O)N1CCCCCC1	-4%	-27%	-66*	2%	-10%
CC(=O)OC1CC[C@]2(C#N)[C@H]3CC[C@]4(C)[C@H](C5C=CC(=O)O5)CCC4(O)C3CCC2(O)C1 (stereo partly specified)	.	.	-93*	-6%	1%
Cc1ccc(C(=O)NCc2cccc(C(F)(F)F)c2)cc1S(=O)(=O)N1CCCCC1	-28%	-5%	-66*	3%	.
CC(=O)NC1CC2CCCC(C1)N2C(=O)Nc1ccc(Cl)c(C(F)(F)F)c1 (stereo unspecified)	.	.	26	-8%	0%
CC(C)c1nnc(NC(=O)c2nc(S(=O)(=O)Cc3ccccc3)ncc2Cl)s1	?	?	-110*	-5%	1%

Source: PubChem BioAssay
